Here are results for seven molecules from PubChem BioAssay (Tox21).

Test [1] can be described thus: qHTS assay to identify small molecule antagonists of the thyroid receptor (TR) signaling pathway - cell viability counter screen (AID 743064). Also: nearly all actives have a fitted effect of over 50% in size. The method in brief: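 Same-well viability check: GH3.TRE-Luc cells stimulated with 1 nM T3 alongside test compound for 23.5 h, followed by CellTiter-Fluor fluorescence.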
In test [2] the test system is thyroid hormone receptor (rat, GH3 cells). The test can be described thus: qHTS assay to identify small molecule agonists of the thyroid receptor (TR) signaling pathway (AID 743066; calls by dose curve).
Test [3] in a line: qHTS assay to identify small molecule antagonists of the estrogen receptor alpha (ER-alpha) signaling pathway - cell viability counter screen (AID 743074; calls by dose curve;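 also: HEK293 cells carrying ER-alpha-UAS-bla reporter stimulated with 17beta-estradiol; nearly all actives have a fitted effect of over 45% in size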).
Test [4] can be described thus: qHTS assay to identify small molecule antagonists of the estrogen receptor alpha (ER-alpha) signaling pathway using the BG1 cell line - cell viability counter screen (AID 743081).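 Also: compound given together with 17beta-estradiol as the ER stimulus; series mostly up to about 70 µM; nearly all actives have a fitted effect of over 45% in size.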
A further test deals with Aromatase (Homo sapiens) (UniProt P11511). The test can be described thus: qHTS assay to identify aromatase inhibitors (AID 743083). Also: series mostly up to about 70 µM; nearly all actives have a fitted effect of over 55% in size.
Chain of Aromatase (Homo sapiens) (P11511 whole entry, looked up): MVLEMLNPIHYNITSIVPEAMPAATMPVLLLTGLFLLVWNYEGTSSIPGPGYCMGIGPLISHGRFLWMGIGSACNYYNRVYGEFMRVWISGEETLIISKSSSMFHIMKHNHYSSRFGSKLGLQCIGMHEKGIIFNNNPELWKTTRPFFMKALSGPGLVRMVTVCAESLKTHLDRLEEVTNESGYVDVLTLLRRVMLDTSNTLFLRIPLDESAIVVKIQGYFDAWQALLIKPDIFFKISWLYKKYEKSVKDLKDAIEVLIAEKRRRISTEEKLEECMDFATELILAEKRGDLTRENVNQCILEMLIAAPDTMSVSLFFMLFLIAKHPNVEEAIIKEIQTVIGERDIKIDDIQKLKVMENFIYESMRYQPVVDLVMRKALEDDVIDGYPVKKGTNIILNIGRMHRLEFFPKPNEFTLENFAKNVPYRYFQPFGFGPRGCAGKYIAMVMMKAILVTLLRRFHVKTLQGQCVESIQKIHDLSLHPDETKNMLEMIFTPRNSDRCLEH
The nature of test [5]: qHTS assay to identify aromatase inhibitors - cell viability counter screen (AID 743084).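 Also: cells stimulated with testosterone during compound exposure; nearly all actives have a fitted effect of over 55% in size.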
In test [6] the target is Aryl hydrocarbon receptor (Homo sapiens) (UniProt P35869). The test can be described thus: qHTS assay to identify small molecule that activate the aryl hydrocarbon receptor (AhR) signaling pathway (AID 743085). Also: nearly all actives have a fitted effect of over 15% in size. Also: potency is read from the fitted curve at half-maximal effect.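 As to activation: HG2L7.5c1 human HepG2 liver cells with stably integrated DRE-driven firefly reporter; series mostly up to about 70 µM.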 The method in brief: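 Reporter assay in engineered HepG2 line HG2L7.5c1, whose plasmid carries twenty dioxin responsive elements upstream of firefly luciferase. Treatment lasted 24 h at 37C; ONE-Glo luminescence gauged induction.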
Chain of Aryl hydrocarbon receptor (Homo sapiens) (P35869 whole entry, looked up): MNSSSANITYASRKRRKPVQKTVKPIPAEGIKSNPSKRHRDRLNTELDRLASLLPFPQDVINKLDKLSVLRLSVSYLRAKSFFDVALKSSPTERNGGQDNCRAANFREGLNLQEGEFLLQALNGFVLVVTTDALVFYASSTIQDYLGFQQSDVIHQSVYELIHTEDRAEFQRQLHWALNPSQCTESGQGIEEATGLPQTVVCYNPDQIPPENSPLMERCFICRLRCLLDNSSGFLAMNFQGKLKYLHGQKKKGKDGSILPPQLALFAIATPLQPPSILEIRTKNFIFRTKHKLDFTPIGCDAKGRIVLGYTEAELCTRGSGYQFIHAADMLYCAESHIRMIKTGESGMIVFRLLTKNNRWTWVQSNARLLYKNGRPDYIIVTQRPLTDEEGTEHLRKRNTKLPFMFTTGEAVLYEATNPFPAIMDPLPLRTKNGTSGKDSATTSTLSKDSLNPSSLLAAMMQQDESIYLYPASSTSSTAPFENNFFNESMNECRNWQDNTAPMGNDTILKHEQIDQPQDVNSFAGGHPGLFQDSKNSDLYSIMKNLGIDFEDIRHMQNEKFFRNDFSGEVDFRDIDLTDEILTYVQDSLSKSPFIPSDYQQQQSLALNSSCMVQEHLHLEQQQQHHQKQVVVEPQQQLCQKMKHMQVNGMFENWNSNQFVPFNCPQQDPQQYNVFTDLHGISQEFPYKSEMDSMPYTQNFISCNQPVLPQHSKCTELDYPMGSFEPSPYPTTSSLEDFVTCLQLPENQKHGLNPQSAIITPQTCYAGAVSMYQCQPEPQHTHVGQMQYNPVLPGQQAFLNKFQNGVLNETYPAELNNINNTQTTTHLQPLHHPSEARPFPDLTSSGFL

A short description of test [7]: qHTS assay to identify small molecule that activate the aryl hydrocarbon receptor (AhR) signaling pathway - cell viability counter screen (AID 743086). Also: series mostly up to about 70 µM; nearly all actives have a fitted effect of over 45% in size. A digest of the protocol: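 Cytotoxicity counter screen: CellTiter-Fluor signal (30 min, 37 C) in 4000 HepG2 cells/well carrying the DRE-luciferase reporter, following 24 h compound exposure at 37 C.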
Test [8] deals with Peroxisome proliferator-activated receptor gamma (Homo sapiens) (UniProt P37231). The test can be described thus: qHTS assay to identify small molecule antagonists of the peroxisome proliferator-activated receptor gamma (PPARg) signaling pathway (AID 743191; calls by dose curve; also: series mostly up to about 63 µM; nearly all actives have a fitted effect of over 30% in size). A digest of the protocol:
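Beta-lactamase reporter under UAS control in HEK293H PPARg-bla cells; compound treatment 17 h at 37C. Read-out: fluorescence intensity after 1 h room-temperature incubation with LiveBLAzer B/G FRET substrate.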

Test [9] is described as follows: qHTS assay to identify small molecule antagonists of the peroxisome proliferator-activated receptor gamma (PPARg) signaling pathway - cell viability counter screen (AID 743194). Also: nearly all actives have a fitted effect of over 55% in size. The method in brief: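 Viability was measured as CellTiter-Glo luminescence in GeneBLAzer PPARg UAS-bla HEK293H cells. These cells had been exposed 17 h at 37 C to compounds together with rosiglitazone at 50 nM final, with the beta-lactamase readout taken in the same wells.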

Test [10] can be described thus: qHTS assay for small molecule agonists of the antioxidant response element (ARE) signaling pathway (AID 743202; active = well fitted activation curve with a large enough effect in the signal ratio in the repeat runs, not every such curve was filed as active; the % refers to the signal ratio; also: potency is read from the fitted curve at half-maximal effect). The method in brief:
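Quantitative high-throughput format in HepG2 cells bearing an integrated ARE-beta-lactamase reporter. Compound exposure lasted 16 h at 37 C, and fluorescence was read 2 h after adding LiveBLAzer B/G substrate at room temperature.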

The nature of test [11]: qHTS assay for small molecule agonists of the antioxidant response element (ARE) signaling pathway - cell viability counter screen (AID 743203; calls by dose curve; also: nearly all actives have a fitted effect of over 55% in size). A digest of the protocol:
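ARE-bla HepG2 cells were plated, rested 5 h at 37C/5% CO2, then exposed to compounds in DMSO for 16 h. Viability was read as CellTiter-Glo luminescence after 30 min at room temperature, in the same wells as the ARE screen.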

Test [12] is described as follows: qHTS assay for small molecule activators of the heat shock response signaling pathway - cell viability counter screen (AID 743209). Also: nearly all actives have a fitted effect of over 50% in size. A digest of the protocol:
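HSE-bla HeLa cells plated overnight, then exposed to Tox21 compounds (23 nL in DMSO) for 5 h at 37 C. After the bla reporter read, CellTiter-Glo was added in the same wells and luminescence read after 30 min at room temperature.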

Test [13] in a line: qHTS assay for small molecule activators of the heat shock response signaling pathway (AID 743210; active = well fitted activation curve with a large enough effect in the signal ratio in the repeat runs, with a control signal flat, not every such curve was filed as active; the % refers to the signal ratio;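 also: HeLa cells with beta-lactamase reporter driven by heat shock elements; series mostly up to about 63 µM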). The method in brief:
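HeLa HSE-bla cells, overnight plating; cpd in DMSO 5 h, 37 C; LiveBLAzer B/G FRET substrate 2.5 h RT; fluorescence intensity read.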

The nature of test [14]: qHTS assay to identify small molecule antagonists of the thyroid receptor (TR) signaling pathway (AID 743065). A digest of the protocol:
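Antagonism measured as loss of luciferase signal in GH3 cells stably carrying a TRE-luciferase reporter, co-treated with compound and T3 (1 nM final) for 23.5 h at 37 C. Viability was read in the same well by CellTiter-Fluor.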

Test [15] concerns the target Estrogen receptor (Homo sapiens) (UniProt P03372). The test can be described thus: qHTS assay to identify small molecule antagonists of the estrogen receptor alpha (ER-alpha) signaling pathway (AID 743069; active = well fitted curve in the direction sought with a large enough effect in the signal ratio in the repeat runs, not every such curve was filed as active; the % refers to the signal ratio). A digest of the protocol: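 ER-alpha-UAS-bla GripTite HEK293 line; 2% charcoal-stripped FBS overnight; plated, 4 hr 37C/5% CO2; cpd in DMSO + 17beta-estradiol, 18 hr 37C; LiveBLAzer B/G FRET substrate 2 hr RT; fluorescence intensity.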

Test [16] shares this target. The test can be described thus: qHTS assay to identify small molecule agonists of the estrogen receptor alpha (ER-alpha) signaling pathway (AID 743075; calls by dose curve;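 also: HEK293 GripTite cells with ER-alpha and UAS-driven beta-lactamase reporter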).
Test [17] shares this target. The experiment in a line: qHTS assay to identify small molecule agonists of the estrogen receptor alpha (ER-alpha) signaling pathway using the BG1 cell line (AID 743079). Also: nearly all actives have a fitted effect of over 20% in size. Also: potency is read from the fitted curve at half-maximal effect.
Test [18] can be described thus: qHTS assay to identify small molecule antagonists of the estrogen receptor alpha (ER-alpha) signaling pathway using the BG1 cell line (AID 743080; calls by dose curve; also: series mostly up to about 70 µM; nearly all actives have a fitted effect of over 25% in size). A digest of the protocol: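 Antagonist mode: compounds in DMSO were pinned onto BG1-Luc-4E2 cells alongside 17beta-estradiol agonist, incubated 21.5 h, and ERE-driven luciferase measured with ONE-Glo. Cytotoxicity was multiplexed using CellTiter-Fluor fluorescence.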

Test [19] deals with Peroxisome proliferator-activated receptor gamma (Homo sapiens) (UniProt P37231). The experiment in a line: qHTS assay to identify small molecule agonists of the peroxisome proliferator-activated receptor gamma (PPARg) signaling pathway (AID 743094; active = well fitted activation curve with a large enough effect in the signal ratio in the repeat runs, not every such curve was filed as active; the % refers to the signal ratio). The method in brief:
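GeneBLAzer PPARg UAS-bla HEK293H cells were plated, rested 5 h, then exposed to compounds for 17 h at 37C. Beta-lactamase activity was read by LiveBLAzer B/G FRET substrate fluorescence after 1 h at room temperature.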

“And” between values parts separate entries of the source, which are not always exact repeats. Identical values can stand only once. Results filed as inconclusive are left out. Unmarked numbers belong to inactive results. The source made the active and inactive calls. Unless noted, calls follow the shape of the dose curve; as a rule, active = well fitted curve in the direction sought with a large enough effect in the repeat runs; inconclusive = weak or mixed curves; inactive = no such curve, though single readings can be large; an effect the other way counts as inactive or inconclusive.

Chain of Peroxisome proliferator-activated receptor gamma (Homo sapiens) (P37231 whole entry, looked up): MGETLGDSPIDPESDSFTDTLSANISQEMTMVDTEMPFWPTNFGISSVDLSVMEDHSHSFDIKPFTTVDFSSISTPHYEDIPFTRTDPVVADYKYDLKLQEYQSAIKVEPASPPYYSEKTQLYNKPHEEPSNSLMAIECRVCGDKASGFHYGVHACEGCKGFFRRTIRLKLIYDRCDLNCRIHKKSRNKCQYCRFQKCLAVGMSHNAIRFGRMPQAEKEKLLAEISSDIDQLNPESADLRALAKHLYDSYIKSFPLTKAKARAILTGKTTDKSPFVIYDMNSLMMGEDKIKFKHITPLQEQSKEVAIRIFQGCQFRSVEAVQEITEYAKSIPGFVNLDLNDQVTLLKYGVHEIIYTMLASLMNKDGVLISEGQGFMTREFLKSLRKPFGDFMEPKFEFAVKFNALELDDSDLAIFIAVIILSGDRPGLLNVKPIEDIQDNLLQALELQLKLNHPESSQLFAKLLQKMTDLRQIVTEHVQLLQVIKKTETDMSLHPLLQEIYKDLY
Chain of Estrogen receptor (Homo sapiens) (P03372 whole entry, looked up): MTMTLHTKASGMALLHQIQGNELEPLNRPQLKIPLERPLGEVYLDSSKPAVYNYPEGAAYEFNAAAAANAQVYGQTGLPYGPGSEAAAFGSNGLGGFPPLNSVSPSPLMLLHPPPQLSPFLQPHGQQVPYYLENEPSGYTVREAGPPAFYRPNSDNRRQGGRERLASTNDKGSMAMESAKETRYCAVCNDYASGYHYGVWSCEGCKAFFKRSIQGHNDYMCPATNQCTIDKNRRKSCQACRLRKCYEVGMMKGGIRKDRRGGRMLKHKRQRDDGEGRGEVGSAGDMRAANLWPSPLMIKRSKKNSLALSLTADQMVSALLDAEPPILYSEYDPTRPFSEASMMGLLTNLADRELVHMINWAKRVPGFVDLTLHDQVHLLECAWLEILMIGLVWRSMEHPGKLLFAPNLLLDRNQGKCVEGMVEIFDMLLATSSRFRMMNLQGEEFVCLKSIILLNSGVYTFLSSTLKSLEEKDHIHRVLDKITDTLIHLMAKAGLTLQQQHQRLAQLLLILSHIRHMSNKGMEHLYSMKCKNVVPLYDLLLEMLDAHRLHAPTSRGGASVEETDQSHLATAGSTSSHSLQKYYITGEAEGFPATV

Turning to `C1=C\CC/C=C\CC/C=C\CC/1`, the Potency entry (in test [1]; in [2]; with Aromatase (Homo sapiens); in test [5]; in [6]; in test [7]) was “inactive” throughout. In addition, the Potency entry in [9] and in test [10] was “inactive” in each case. The result in test [3], in test [4], in test [8], in test [11], in test [12] and in [13] was inactive.

In the case of `Cc1ncc(CSSCc2cnc(C)c(O)c2CO)c(CO)c1O`, the Potency entry in test [14], in [2], in test [15], in test [16], in test [17] and in [18] was “inactive” each time. Besides, the Potency entry (with Aromatase (Homo sapiens); in test [5]; in test [6]; in test [7]; in [9]; in [10]) was “inactive” throughout. The result in test [3], in test [4], in test [19], in [8] and in [11] was inactive.

`C[C@H]1O[C@@H](n2cc(F)c(=O)[nH]c2=O)[C@H](O)[C@@H]1O`: the Potency entry (in test [1]; in [2]; in the test with Aromatase (Homo sapiens); in [5]; in test [6]; in test [7]) was “inactive” each time. Further, the Potency result in test [9] was “inactive”. In addition, the call in test [3], in test [4], in test [19], in test [11], in test [12] and in test [13] was inactive.

With `CC1CCN(CCCC(=O)c2ccc(F)cc2)CC1`, the Potency entry in [14], in test [2], in test [15], in test [16], in test [17] and in [18] was “inactive” throughout. For the same molecule, the Potency entry (with Aromatase (Homo sapiens); in test [5]; in [6]; in test [7]; in test [9]; in [10]) was “inactive” in each case. Besides, the call in test [3], in test [4], in test [19], in [8], in [11] and in test [12] was inactive. Also, the molecule was called inactive in test [13].

For the molecule `[O-][N+](=Nc1ccccc1)c1ccccc1`, the Potency entry (in [1]; in test [2]; in [15]; in test [16]; in the test with Aromatase (Homo sapiens); in test [5]) was “inactive” in each case. Besides, the Potency result in test [7] and in test [9] was “inactive” each time. Also, the outcome in test [3], in test [4], in test [19], in test [11], in test [12] and in [13] was inactive. Besides, the Potency was 15 µM (active) and 54.5 µM (active) in test [17]; 30.6 µM (active) in test [6]; 6.86 µM (active) in test [10].

For `NC(=O)c1c(Cl)cccc1Cl`, the Potency entry in test [14], in [2], in test [15], in test [16], in [17] and in [18] was “inactive” throughout. For the same molecule, the Potency entry (with Aromatase (Homo sapiens); in test [5]; in [6]; in test [7]; in test [9]; in [10]) was “inactive” in each case. The call in test [3], in test [4], in test [19], in [8], in test [11] and in test [12] was inactive. For the same molecule, the molecule was called inactive in [13].

On to `CC(C)N1C(=O)c2ccccc2C1=O`, for which the Potency entry in [1], in test [2], in test [15], in [16], in test [17] and in test [18] was “inactive” each time. For the same molecule, the Potency result (with Aromatase (Homo sapiens); in [5]; in test [6]; in [7]) was “inactive” in each case. Further, the call in [3], in [4], in [19], in test [8], in test [11] and in [12] was inactive. For the same molecule, the molecule was classed as inactive in test [13].
